Among the data in PubChem BioAssay AID493012 (Sanford-Burnham Center for Chemical Genomics, 2011) are inhibition values, retold here.

Out of some 330,000 compounds screened, about 930 (0.28%) were called active. Only a selection was taken, and actives are over-represented in it overall. A number with no mark means an inactive call.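 The calls were made as follows: active = inhibition of at least 40% at 20 µM, with no more than 30% in the related APOBEC3A deaminase screen; inactive = the rest.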

In general, inhibition refers to the relative decrease from the control value, in per cent.

DNA dC->dU-editing enzyme APOBEC-3G (Homo sapiens), sequence (Q9HC16 whole entry, looked up): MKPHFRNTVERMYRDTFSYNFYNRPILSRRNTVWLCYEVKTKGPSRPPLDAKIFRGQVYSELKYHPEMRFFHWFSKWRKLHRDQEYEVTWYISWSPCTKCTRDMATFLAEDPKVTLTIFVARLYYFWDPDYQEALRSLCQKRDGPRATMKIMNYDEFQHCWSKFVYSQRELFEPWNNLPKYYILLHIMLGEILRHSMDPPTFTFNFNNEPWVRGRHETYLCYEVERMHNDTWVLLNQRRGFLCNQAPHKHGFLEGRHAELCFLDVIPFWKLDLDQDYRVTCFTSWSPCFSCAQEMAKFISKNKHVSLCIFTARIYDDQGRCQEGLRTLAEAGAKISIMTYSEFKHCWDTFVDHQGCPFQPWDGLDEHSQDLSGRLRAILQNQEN

The test has as its target DNA dC->dU-editing enzyme APOBEC-3G (Homo sapiens) (UniProt Q9HC16). Briefly: inhibition of human A3G ssDNA deamination – biochemical, fluorescence, single-stranded DNA substrate, uHTS, primary screen (AID 493012).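 Also: plate controls were DMSO wells with A3G for no effect and wells lacking A3G enzyme for full effect.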 Particulars: recombinant A3G, ssDNA deamination FAM/TAMRA fluorescence; at 20 µM; stronger effect = higher value.
Turning to `COC(=O)N(c1ccc(OC)cc1)P1(=S)OCCC(C)O1` (stereo not given), the inhibition is 69.7% (active).
The same measure for `CCCC[N+]1(C)C2CC(OC(=O)C(CO)c3ccccc3)CC1C1OC12` (stereo not given): -0.137%.
The same measure for `Cn1c(O)c(C=NCCN2CCNCC2)c(=O)n(C)c1=O`: -1.92%.
The same measure for `Cc1cccc(-n2c(O)c(/C=N/N3CCOCC3)c(=O)[nH]c2=S)c1`: -9.2%.
With `CCN1CCN(Cc2cc(OC)c3c(c2)OCO3)CC1`, the inhibition was -5.01%.
